Data on 91 molecules can be found in PubChem BioAssay AID449762 (Southern Research Specialized Biocontainment Screening …, 2010).

The term inhibition denotes the change of the read-out against control, counted positive when it falls.

Values joined by “and” are separate entries in the source; they are usually repeats but may differ in a detail not shown here. Equal entries are not always repeated. The campaign covered roughly 330,000 compounds. About 1,900 (0.58%) were called active. About 4% were inconclusive and are not listed. The list is a sample of the results. Entries with a potency or affinity are not part of this list. Unmarked numbers belong to inactive results. No stated cut-off is given here; in the data, inconclusive means inhibition above about 70% without an active follow-up result; inactive means below that.

This experiment in a line: M. tuberculosis growth inhibition, HTS (AID 449762).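 Further: bacterial growth assessed after seven days of incubation.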 Conditions: M. tuberculosis H37Rv growth inhibition, 7H9 media; at 25 µM; active compounds read high.
`Cc1ccccc1CSc1nnc(C)c(=O)n1N`: the inhibition was 0.74%.

As to `Cc1nnc(SCc2c(Cl)cccc2Cl)n(N)c1=O`, the inhibition is -0.46%. Consider `O=C(CSc1nc(-c2ccco2)cc(C(F)(F)F)n1)NC1CCCC1`, for which the inhibition was -5.38%. To `Cc1nc2c(c(C)nn2-c2ccccc2)c(C)c1CCC(=O)Nc1ccc(CN2CCCC2)cc1` belongs 55.7%; to `Cc1ccc(CNC(=O)CCc2c(C)nc3c(c(C)nn3-c3ccc(C)cc3)c2C)cc1`, 0.88%. As for `CCN(CC)S(=O)(=O)c1ccc(C(=O)N2CCN(CCN3C(=O)c4cccc5cccc(c45)C3=O)CC2)cc1`, the inhibition was -0.01%. For `Cn1c(CCNC(=O)c2cccs2)nnc1SCC(=O)Nc1nc(-c2ccccc2)cs1`, the inhibition is -0.83%. With `Cc1cc(C)n2nc(C(=O)OCC(=O)Nc3ccc(C)c(F)c3)nc2n1`, the inhibition is -2.78%. `COc1ccc(/C=C/C(=O)c2sc(-c3ccccc3)nc2C)cc1`: the inhibition is -17.3%. The same measure for `Cc1nc(-c2ccccc2)sc1C(=O)/C=C/c1ccc(Cl)cc1`: 36.1%. As for `Cc1ccc(N/C=C/C(=O)c2sc(-c3ccccc3)nc2C)cc1`, the inhibition was 11.4%. The same measure for `COc1ccc(NC(=O)c2sc(-c3ccccc3)nc2C)c(OC)c1`: 3.27%; for `Cc1ccc(S(=O)(=O)CCC(=O)NCc2ccco2)cc1`: -10.5%.

On to `O=C(Nc1ccc(N2CCOCC2)c(Cl)c1)c1ccc(-n2cnnc2)cc1Cl`, for which the inhibition was 2.83%.

Consider `COc1ccc(-n2c(CNCCc3ccc(C)cc3)nc3ccccc3c2=O)cc1`, for which the inhibition was 14.6%.

With `COc1ccc(CN2CCN(S(=O)(=O)c3ccc(F)cc3)CC2)c(OC)c1OC`, the inhibition was 9.52%. On to `COc1ccc(CN2CCN(c3ccc(F)cc3)CC2)c(OC)c1OC`, for which the inhibition was 0.31%. The same measure for `Cc1ccc(S(=O)(=O)N2CCOCC2)cc1NC(=O)C(c1ccc(Cl)cc1)C(C)C` (stereo unspecified): -2.19%; for `CCOC(=O)[C@H]1[C@H]2COc3ccc(OC)cc3[C@@H]2N2C(=O)c3ccccc3NC(=O)[C@@]12C`: 3.81%. To `Cc1cc(C)n(CCNC(=O)c2cc(COc3ccc4ncccc4c3)on2)n1` belongs 4.76%; to `CC(NC(=O)c1cc(COc2ccc3ncccc3c2)on1)c1ccc(F)cc1` (stereo unspecified), 6.82%; to `Cc1ccc(/C=N/NC(=O)Cc2ccc(Cl)cc2)c(O)c1`, -1.94%. The same measure for `O=C(COc1ccccc1F)Nc1ccc(S(=O)(=O)Nc2nccs2)cc1`: 3.76%; for `O=C(C1=C[C@@H](c2ccc(C(F)(F)F)cc2)C[C@@H](OCc2ccc(CO)cc2)O1)N1CCN(Cc2ccccc2)CC1`: 5.34%; for `Cc1ccc(C(=O)Nc2cc(C(F)(F)F)ccc2-n2cncn2)o1`: -8.09%. Consider `O=C(Nc1cc(C(F)(F)F)ccc1-n1cncn1)c1ccc(Br)cc1`, for which the inhibition is -2.45%. To `Cc1c(C(=O)O)oc2ccc(S(=O)(=O)NCCC3=CCCCC3)cc12` belongs -7.6%; to `CC(=O)N1CCCc2cc(S(=O)(=O)NC(C(=O)NCc3ccc(C)cc3)C(C)C)ccc21` (stereo unspecified), 9.01%; to `Cc1ccc(C(=O)Cn2cncn2)cc1`, 9.3%. For the molecule `Cn1c(O)c(/C=C2/C=CC=N2)c(=O)[nH]c1=O`, the inhibition is 17.3%. To `CCCCn1c(O)c(/C=C2\C=Nc3ccccc32)c(=O)[nH]c1=O` belongs 12.7%. Regarding `Cc1ccccc1C(=O)N1CCC(C(=O)Nc2nccs2)CC1`, the inhibition is -0.78%. The same measure for `CC(=O)N1CCN(C(=O)CN2C(=O)NC(C)(c3ccc4ccccc4c3)C2=O)CC1` (stereo unspecified): 6.21%; for `Cc1ccc(CNCC(=O)Nc2ccc(C)cc2Br)cc1`: 2.37%. To `Cc1ccc(NC(=S)Nc2cccc3cnccc23)cc1` belongs 1.12%; to `S=C(Nc1cccc(Cl)c1)Nc1cccc2cnccc12`, 10%. Consider `CCOC(=O)c1cc(C)sc1NC(=O)CN1CCN(C(=O)c2ccco2)CC1`, for which the inhibition is 17%. The same measure for `COC(=O)c1cc(C)sc1NC(=O)CN1CCN(C(=O)c2ccco2)CC1`: -5.56%. Turning to `CCCn1nc(C(=O)NNC(=O)c2cc(S(=O)(=O)NC)ccc2Br)c2ccccc2c1=O`, the inhibition was -2.51%. To `COC(=O)c1ccc([C@H]2CC(=O)O2)cc1` belongs -4.85%; to `O=C(N/N=C/c1ccccn1)c1ccc(NC(=O)c2ccc(F)cc2)cc1`, 2.56%; to `COc1ccc(/C=N/NC(=O)CSCc2ccc([N+](=O)[O-])cc2)cc1OC`, -9.89%.

For `O=C(CSCc1ccc([N+](=O)[O-])cc1)N/N=C/c1cccnc1`, the inhibition was 3.16%. To `COc1cc(C(=O)OCC#N)ccc1OCc1c(C)noc1C` belongs 9.39%; to `COc1cc(NCc2ccccc2)c2ncn(C(C)C)c2c1`, 1.58%; to `CCOc1cc(NCc2ccccc2)c2ncn(C(C)C)c2c1`, 67.6%. Consider `COc1ccccc1CNC(=O)C(CCSC)NS(=O)(=O)c1ccc2c(c1)oc(=O)n2C` (stereo unspecified), for which the inhibition was 3.84%. The same measure for `O=C(C(=O)N1CC=C(c2ccccc2)CC1)c1c[nH]c2ccccc12`: 5.82%; for `O=S(=O)(NCc1ccco1)c1ccc2ccccc2c1`: 10.5%; for `COC(=O)c1ccc(NC(=O)COc2ccc([N+](=O)[O-])cc2)cc1`: -9.31%. The same measure for `Cc1ncsc1CCOC(=O)c1cccc([N+](=O)[O-])c1`: 8.02% and -15.9%; for `CC(=O)Nc1ccc(NC(=O)COc2ccc([N+](=O)[O-])cc2)cc1`: -3.36%.

Turning to `Cc1ncsc1CCOC(=O)c1ccccc1`, the inhibition was 4.41%. To `O=C(Nc1ccc(Cl)c(S(=O)(=O)Nc2ccccc2Cl)c1)c1cccs1` belongs -2.32%.

In the case of `CC(C)(C)NCCOCCOc1ccccc1-c1ccccc1`, the inhibition is 5.36%.

As to `N#Cc1ccccc1S(=O)(=O)N1CCN(C(=O)[C@H](Cc2ccccc2)NC(=O)c2ccco2)CC1`, the inhibition was -9.05%. To `C#CC[N+](C)(C)CCCCCCCCCC` belongs 6.64%; to `CCCCCC[N+](C)(C)CCSSCC[N+](C)(C)CCCCCC`, -17.5%. The same measure for `CC(C)(C)c1ccc(S(=O)(=O)N2CCN(CC(O)COCC3CCCO3)CC2)cc1` (stereo unspecified): 7.79%. The same measure for `Cc1cc(/C=N/NC(N)=O)c(C)n1-c1ccc(F)cc1`: 1.83%; for `Cc1cccc(C)c1-n1c(C)cc(/C=N/NC(N)=S)c1C`: 51.5%. For `NSc1nc(N)c2nc(-c3ccccc3)c(-c3ccccc3)nc2n1`, the inhibition is 7.97%.

Consider `Nc1nc(N)c2nc(-c3ccccc3)c(N)nc2n1`, for which the inhibition was 16.7%. With `COc1cccc(/C=N/NC(=O)CCCC(=O)Nc2ccc(Br)cc2)c1`, the inhibition was -7.05%.

Regarding `CCc1ccc(N2CC(C(=O)OCC(=O)Nc3ccc(C(C)=O)cc3)CC2=O)cc1` (stereo unspecified), the inhibition is -5.19%. Regarding `S=C1NC2=C(CCCC2)C2(CCCCC2)N1`, the inhibition was -1.82%. Turning to `CC(C)(C)NC(=O)NC(=O)CSc1ncccn1`, the inhibition is 4.89%. To `C=CCn1c(NCc2ccc3c(c2)OCO3)nc2ccccc21` belongs 1.97%; to `O=C1OCc2nc3cc4c(cc3c(-c3ccc(F)cc3)c21)OCO4`, 3.09%. Take `Cc1cc(NS(=O)(=O)c2ccc(NC(=O)/C=C/c3ccccc3Cl)cc2)no1`: the inhibition is 40.1%.

As to `COc1ccccc1/C=C/C(=O)Nc1ccc(S(=O)(=O)Nc2cc(C)nc(C)n2)cc1`, the inhibition is 8.18%. Take `O=C(O)/C=C\C(=O)Nc1ccc(N2CCN(c3ccc(F)cc3)CC2)cc1`: the inhibition was 14%. To `Cn1c(O)c(/C=C2\C=Nc3ccccc32)c(=O)n(C)c1=O` belongs 3.29%. To `O=c1oc2ccccc2c(O)c1/C=N/c1ncccn1` belongs 4.28%. Take `Cc1cc2cc(CNC(=S)Nc3ccc(OC(F)(F)F)cc3)ccc2n1C`: the inhibition was -4.09%. In the case of `O=S(=O)([N-]c1nc2ccccc2nc1-n1cc[n+](Cc2ccccc2)c1)c1ccccc1`, the inhibition is 1.97%. To `CCCC[n+]1ccn(-c2nc3ccccc3nc2[N-]S(=O)(=O)c2ccccc2)c1` belongs -13.6%. To `O=C(NCCc1ccc(Cl)cc1)C1CCC(CNc2nc(=S)[nH]c3ccccc23)CC1` (stereo unspecified) belongs 5.86%. Take `O=C1OC(CCl)CN1Cc1c(Cl)cccc1Cl` (stereo unspecified): the inhibition is -11.9%. To `Cc1nn(Cc2ccccc2Cl)c(C)c1C(=O)NCC(c1cccs1)N1CCOCC1` (stereo unspecified) belongs 0.07%; to `COc1ccc(C)cc1NC(=O)CCN1CCN(c2ccccc2)CC1`, 5.54%.

Turning to `Cc1ccc(Cn2c(=N)n(CC(O)c3ccco3)c3ccccc32)cc1` (stereo unspecified), the inhibition is -10.2%. The same measure for `N=c1n(Cc2ccccc2)c2ccccc2n1CC(O)c1ccco1` (stereo unspecified): -2.81%.

Consider `COc1ccc(C(=O)CC(c2ccccc2)S(=O)(=O)c2ccc(C)cc2)cc1` (stereo unspecified), for which the inhibition is 11.8%. To `COc1ccc(C(CC(=O)c2ccccc2)S(=O)(=O)c2ccccc2)cc1` (stereo unspecified) belongs 21.9%; to `O=[N+]([O-])c1cccc(/C=N/Nc2nc(C(Cl)(Cl)Cl)nc3ccccc23)c1`, 4.81%; to `COc1ccc(CN=C2NC(=O)CC(C(=O)Nc3ccc(Cl)cc3)S2)cc1` (stereo unspecified), -3.21%. Take `O=C(Nc1ccc(S(=O)(=O)Nc2nccc(C3Cc4ccccc4C(=O)O3)n2)cc1)c1ccccc1` (stereo unspecified): the inhibition is 0.33%. To `Cc1cc(C)c(NC(=O)CCCn2c(=O)oc3ccccc32)c(C)c1` belongs 0.61%; to `Cc1[nH][nH]c(=O)c1C(c1ccc(-c2cccc(Cl)c2)o1)c1c(C)[nH][nH]c1=O`, 4.79%; to `Cc1[nH][nH]c(=O)c1C(c1ccc(-c2cccc(C(=O)O)c2)o1)c1c(C)[nH][nH]c1=O`, 0.63%.
